Source: PubChem BioAssay (EPA / NIEHS)
The source made the active and inactive calls. How the source made its calls: active means hit-call score of the fitted dose curve at least 0.9, where 1 is the maximum; inactive means score below 0.9.

Experiments:
[1] = ATG_E_Box_CIS: Attagene CIS-FACTORIAL HepG2 Assay for human Enhancer Box (E-box) (AID 2282936); settings: HepG2 E-box cis-reporter transcription, actives raise or lower the signal
Method in brief: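 Transiently transfected HepG2, endogenous TF-driven reporters, 24 h dosing. Readout: RT-PCR plus capillary electrophoresis of fluorescent reporter fragments. Gain or loss of signal fitted bidirectionally against DMSO baseline.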

[2] = ATG_M_61_CIS: Attagene CIS-FACTORIAL HepG2 Assay for M61 Transcription Factor (Internal Marker) (AID 2282937); settings: HepG2 Attagene CIS-FACTORIAL M61 internal marker reporter; actives raise or lower the signal
Method in brief: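 Human liver HepG2, transient MRTU transfection (cis promoter elements), 24 h compound. Total RNA → oligo(dT) RT → PCR → FAM label → HpaI → CE. Internal background marker; bidirectional fitting, DMSO = baseline.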

[3] = ATG_EGR_CIS: Attagene CIS-FACTORIAL HepG2 Assay for human Early Growth Response 1 (EGR1) (AID 2282938); settings: HepG2 Attagene CIS-FACTORIAL EGR reporter mRNA; actives raise or lower the signal
Method in brief: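 Transient transfection of human HepG2 with multiple cis-regulated reporter units, chemical exposure 24 h, total RNA isolated. Reverse transcription, PCR, fluorescent labelling and capillary electrophoresis quantify reporter transcripts; activity fitted bidirectionally against DMSO.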

[4] = ATG_M_19_CIS: Attagene CIS-FACTORIAL HepG2 Assay for M19 Transcription Factor (Internal Marker) (AID 2282939); settings: HepG2 Attagene CIS-FACTORIAL M19 internal marker reporter; actives raise or lower the signal
Method in brief: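 HepG2 cells transiently transfected with cis-regulated multiple reporter transcription units were dosed for 24 h; reporter mRNA was quantified by RT-PCR, 6-FAM primer-extension labelling, HpaI digestion and capillary electrophoresis, with bidirectional fitting against DMSO baseline.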

[5] = ATG_ERE_CIS: Attagene CIS-FACTORIAL HepG2 Assay for Estrogen Response Element (ERE) (AID 2282940); settings: HepG2 ERE cis-reporter, Attagene RNA transcript; actives raise or lower the signal
Method in brief: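 HepG2 cells transiently transfected with cis-promoter-driven multiplexed reporter transcription units report endogenous TF activity. After 24 h compound exposure, reporter mRNA is quantified by RT-PCR with capillary electrophoresis fluorescence; bidirectional fitting versus DMSO baseline.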

[6] = ATG_Ets_CIS: Attagene CIS-FACTORIAL HepG2 Assay for human Erythroblast Transformation Specific (ETS) (AID 2282941); settings: HepG2 ETS cis-reporter transcription, actives raise or lower the signal
Method in brief: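 Cis-regulated reporter mRNA induction in HepG2 (transient transfection), 24 h exposure, RT-PCR plus capillary electrophoresis detection; DMSO serves as negative control and baseline.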

[7] = target: Hepatocyte nuclear factor 3-beta (Homo sapiens) (UniProt Q9Y261); assay: ATG_FoxA2_CIS: Attagene CIS-FACTORIAL HepG2 Assay for human Forkhead box A2 (FOXA2) (AID 2282942); settings: HepG2 cis-reporter transcription factor activity, 24 h; actives raise or lower the signal
Sequence of Hepatocyte nuclear factor 3-beta (Homo sapiens) (Q9Y261 whole entry, looked up): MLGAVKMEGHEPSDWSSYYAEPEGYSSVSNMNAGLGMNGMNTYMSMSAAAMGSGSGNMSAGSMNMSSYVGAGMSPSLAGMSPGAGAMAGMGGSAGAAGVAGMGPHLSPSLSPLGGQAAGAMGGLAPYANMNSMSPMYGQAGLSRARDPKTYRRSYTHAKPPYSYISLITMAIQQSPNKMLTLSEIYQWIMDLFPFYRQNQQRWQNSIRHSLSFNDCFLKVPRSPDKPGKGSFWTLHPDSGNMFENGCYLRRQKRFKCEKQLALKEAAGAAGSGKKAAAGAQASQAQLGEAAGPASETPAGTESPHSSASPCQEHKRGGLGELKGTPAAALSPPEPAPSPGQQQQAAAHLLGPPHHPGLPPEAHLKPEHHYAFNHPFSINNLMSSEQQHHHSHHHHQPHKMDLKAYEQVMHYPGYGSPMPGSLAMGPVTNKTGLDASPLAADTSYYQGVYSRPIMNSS
Method in brief: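 Transient MRTU transfection of HepG2 liver cells; 24 h treatment; total RNA → oligo(dT) RT → PCR → FAM primer extension → HpaI cut → CE. Bidirectional fit vs DMSO.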

[8] = ATG_FoxO_CIS: Attagene CIS-FACTORIAL HepG2 Assay for human Forkhead box O (FoxO) (AID 2282943); settings: HepG2 Attagene cis-reporter, FoxO element, mRNA; actives raise or lower the signal
Method in brief: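 Read-out: fluorescence of 6-FAM-labelled reporter cDNA fragments resolved by capillary electrophoresis. Transiently transfected HepG2 cells were dosed for 24 h; activity fitted in both directions relative to DMSO controls.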

[9] = ATG_GATA_CIS: Attagene CIS-FACTORIAL HepG2 Assay for human GATA Binding Protein (AID 2282944); settings: HepG2 GATA cis-element reporter, Attagene multiplex mRNA; actives raise or lower the signal
Method in brief: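 HepG2 cells transiently transfected with multiplexed cis-element reporter units reflecting endogenous transcription factor activity; reporter mRNA measured after 24 h dosing by RT-PCR, 6-FAM labeling, HpaI digestion and capillary electrophoresis. Bidirectional fitting versus DMSO baseline.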

[10] = ATG_GLI_CIS: Attagene CIS-FACTORIAL HepG2 Assay for human Zinc Finger Protein GLI1 (AID 2282945); settings: HepG2, Attagene cis-factorial reporter mRNA, GLI element; actives raise or lower the signal
Method in brief: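 Transiently transfected HepG2 cells report endogenous transcription factor activity via cis-element-driven reporter units. After 24 h compound exposure, reporter mRNA was measured by RT-PCR with capillary electrophoresis; bidirectional fitting against DMSO baseline.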

[11] = ATG_GRE_CIS: Attagene CIS-FACTORIAL HepG2 Assay for human Glucocorticoid Response Elements (GRE) (AID 2282947); settings: HepG2 GRE cis-reporter, Attagene multiplex mRNA; actives raise or lower the signal
Method in brief: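 Read-out: fluorescent reporter-transcript fragments separated by capillary electrophoresis after RT-PCR. Transiently transfected HepG2 cells carrying cis-element-driven reporter units were dosed for 24 h; gain or loss of signal fitted against DMSO control.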

[12] = ATG_ISRE_CIS: Attagene CIS-FACTORIAL HepG2 Assay for human Interferon Regulatory Factor 1 (IRF1) binding to an Interferon-Stimulated Response Element (ISRE) (AID 2282948); settings: HepG2 ISRE cis-reporter (Attagene), mRNA transcription readout; actives raise or lower the signal
Method in brief: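 Multiplexed mRNA reporter readout in human liver HepG2 cells: cis-element-driven reporters transfected, compound added for 24 h, transcripts amplified, fluorescently labelled and sized by capillary electrophoresis; curve fitting bidirectional against DMSO.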

[13] = ATG_M_32_CIS: Attagene CIS-FACTORIAL HepG2 Assay for M32 Transcription Factor (Internal Marker) (AID 2282949); settings: HepG2 Attagene cis-factorial M32 reporter, mRNA; actives raise or lower the signal;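 further: background control marker of the multiplexed CIS panel rather than a real target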
Method in brief: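 Transient MRTU transfection of HepG2; 24 h compound treatment; TriZol RNA, oligo(dT) RT, reporter PCR, 6-FAM primer extension, HpaI cut, CE. Gain/loss of signal vs DMSO.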

[14] = ATG_M_06_CIS: Attagene CIS-FACTORIAL HepG2 Assay for M06 Transcription Factor (Internal Marker) (AID 2282950); settings: HepG2 Attagene CIS-FACTORIAL M06 internal marker reporter; actives raise or lower the signal
Method in brief: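 HepG2 cells transiently transfected with cis-regulated multiple reporter transcription units were exposed to chemical for 24 h; reporter mRNA was quantified by RT-PCR, 6-FAM primer labelling, HpaI digestion and capillary electrophoresis, fitted bidirectionally against DMSO.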

[15] = target: Hypoxia-inducible factor 1-alpha (Homo sapiens) (UniProt Q16665); assay: ATG_HIF1a_CIS: Attagene CIS-FACTORIAL HepG2 Assay for human Hypoxia Inducible Factor 1 (HIF1A) (AID 2282951); settings: HepG2 Attagene cis-factorial HIF1a reporter transcription; actives raise or lower the signal
Sequence of Hypoxia-inducible factor 1-alpha (Homo sapiens) (Q16665 whole entry, looked up, the tested form may be a part): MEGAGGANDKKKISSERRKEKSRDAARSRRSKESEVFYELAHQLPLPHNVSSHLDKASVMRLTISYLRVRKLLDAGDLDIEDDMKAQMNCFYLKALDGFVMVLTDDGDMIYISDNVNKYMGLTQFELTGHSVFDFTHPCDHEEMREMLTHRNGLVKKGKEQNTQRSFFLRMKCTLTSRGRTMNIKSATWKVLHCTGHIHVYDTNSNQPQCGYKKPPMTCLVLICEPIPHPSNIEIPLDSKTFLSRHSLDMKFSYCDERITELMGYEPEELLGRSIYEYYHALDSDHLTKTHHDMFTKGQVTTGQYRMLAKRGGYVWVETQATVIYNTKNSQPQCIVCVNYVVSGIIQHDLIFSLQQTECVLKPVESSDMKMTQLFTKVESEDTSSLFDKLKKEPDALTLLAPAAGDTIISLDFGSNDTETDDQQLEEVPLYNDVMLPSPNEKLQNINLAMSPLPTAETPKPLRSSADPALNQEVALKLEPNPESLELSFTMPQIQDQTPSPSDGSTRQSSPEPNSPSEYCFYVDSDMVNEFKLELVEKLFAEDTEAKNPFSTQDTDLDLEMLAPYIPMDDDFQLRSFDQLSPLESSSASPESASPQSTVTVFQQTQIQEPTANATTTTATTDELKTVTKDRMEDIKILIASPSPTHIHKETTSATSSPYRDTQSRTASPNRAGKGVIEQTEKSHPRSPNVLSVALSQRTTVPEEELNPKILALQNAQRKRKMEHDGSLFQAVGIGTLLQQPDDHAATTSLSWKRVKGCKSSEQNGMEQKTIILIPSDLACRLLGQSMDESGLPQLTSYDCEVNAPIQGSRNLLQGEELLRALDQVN
Method in brief: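 Transient MRTU transfection of human HepG2 liver cells, 24 h compound treatment, then total RNA isolation, oligo(dT) reverse transcription, PCR amplification, fluorescent labelling and capillary electrophoresis of reporter fragments. Gain or loss relative to DMSO.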

[16] = target: Hepatocyte nuclear factor 6 (Homo sapiens) (UniProt Q9UBC0); assay: ATG_HNF6_CIS: Attagene CIS-FACTORIAL HepG2 Assay for human Hepatocyte Nuclear Factor 6 (HNF6) (AID 2282952); settings: HepG2 Attagene cis-factorial HNF6 reporter transcription; actives raise or lower the signal
Sequence of Hepatocyte nuclear factor 6 (Homo sapiens) (Q9UBC0 whole entry, looked up, the tested form may be a part): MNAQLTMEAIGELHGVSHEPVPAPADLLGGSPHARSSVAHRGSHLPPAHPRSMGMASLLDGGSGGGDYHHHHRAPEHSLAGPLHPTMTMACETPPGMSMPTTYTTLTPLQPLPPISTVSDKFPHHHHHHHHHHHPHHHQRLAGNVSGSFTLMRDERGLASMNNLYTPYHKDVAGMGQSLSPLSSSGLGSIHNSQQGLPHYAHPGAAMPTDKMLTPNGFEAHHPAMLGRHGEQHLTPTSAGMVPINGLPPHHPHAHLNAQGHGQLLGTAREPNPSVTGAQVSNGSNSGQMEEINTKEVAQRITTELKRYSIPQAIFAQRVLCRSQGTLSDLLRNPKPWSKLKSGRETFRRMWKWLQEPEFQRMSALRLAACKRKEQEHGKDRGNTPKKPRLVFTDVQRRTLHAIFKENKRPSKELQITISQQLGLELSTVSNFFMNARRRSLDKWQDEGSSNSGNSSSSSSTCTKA
Method in brief: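 Twenty-four-hour chemical treatment of reporter-transfected HepG2 cells precedes RNA isolation, DNase-treated reverse transcription and PCR of reporter sequences. Labelled fragments are sized by capillary electrophoresis and fitted bidirectionally versus DMSO.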

[17] = ATG_MRE_CIS: Attagene CIS-FACTORIAL HepG2 Assay for human Metal Responsive Element (MRE) (AID 2282954); settings: HepG2 MRE cis-reporter transcription, Attagene multiplex; actives raise or lower the signal
Method in brief: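 RT-PCR/capillary electrophoresis readout of reporter mRNA, 24 h post-dosing, in HepG2 cells transfected with multiplexed cis-regulated reporter constructs. Gain or loss of signal fitted bidirectionally against DMSO baseline.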

[18] = ATG_PBREM_CIS: Attagene CIS-FACTORIAL HepG2 Assay for human Phenobarbital-responsive Enhancer Module (PBREM) (AID 2282955); settings: HepG2 PBREM cis-reporter, Attagene multiplexed transcription; actives raise or lower the signal
Method in brief: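 Endogenous transcription factors in human liver HepG2 cells drive a PBREM cis-element reporter, whose transcript level after 24 h treatment is quantified by RT-PCR with capillary electrophoresis; activity fitted in both directions against DMSO.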

[19] = target: Paired box protein Pax-6 (Homo sapiens) (UniProt P26367); assay: ATG_Pax6_CIS: Attagene CIS-FACTORIAL HepG2 Assay for human Paired Box 6 (PAX6) (AID 2282956); settings: HepG2 CIS-FACTORIAL PAX6 reporter transcription, RNA readout; actives raise or lower the signal
Sequence of Paired box protein Pax-6 (Homo sapiens) (P26367 whole entry, looked up): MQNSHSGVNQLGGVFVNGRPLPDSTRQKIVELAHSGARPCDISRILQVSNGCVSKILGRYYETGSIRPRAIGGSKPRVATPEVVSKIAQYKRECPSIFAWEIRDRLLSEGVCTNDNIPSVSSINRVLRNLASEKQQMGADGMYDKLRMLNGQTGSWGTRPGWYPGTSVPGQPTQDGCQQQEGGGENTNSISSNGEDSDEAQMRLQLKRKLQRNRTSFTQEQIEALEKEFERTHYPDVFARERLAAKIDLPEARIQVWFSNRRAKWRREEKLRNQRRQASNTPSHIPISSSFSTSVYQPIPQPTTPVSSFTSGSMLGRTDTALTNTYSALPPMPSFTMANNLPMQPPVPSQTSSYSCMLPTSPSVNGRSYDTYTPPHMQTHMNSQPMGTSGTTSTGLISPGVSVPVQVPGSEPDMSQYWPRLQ
Method in brief: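 Fluorescent RT-PCR products separated by capillary electrophoresis report PAX6-linked promoter mRNA in HepG2 cells 24 h post-dose. Curves fitted bidirectionally, DMSO as negative control.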

[20] = target: Heat shock factor protein 1 (Homo sapiens) (UniProt Q00613); assay: ATG_HSE_CIS: Attagene CIS-FACTORIAL HepG2 Assay for human Heat Shock Transcription Factor 1 (HSE) (AID 2282953); settings: HepG2 HSE cis-reporter, Attagene RNA transcription; actives raise or lower the signal
Sequence of Heat shock factor protein 1 (Homo sapiens) (Q00613 whole entry, looked up): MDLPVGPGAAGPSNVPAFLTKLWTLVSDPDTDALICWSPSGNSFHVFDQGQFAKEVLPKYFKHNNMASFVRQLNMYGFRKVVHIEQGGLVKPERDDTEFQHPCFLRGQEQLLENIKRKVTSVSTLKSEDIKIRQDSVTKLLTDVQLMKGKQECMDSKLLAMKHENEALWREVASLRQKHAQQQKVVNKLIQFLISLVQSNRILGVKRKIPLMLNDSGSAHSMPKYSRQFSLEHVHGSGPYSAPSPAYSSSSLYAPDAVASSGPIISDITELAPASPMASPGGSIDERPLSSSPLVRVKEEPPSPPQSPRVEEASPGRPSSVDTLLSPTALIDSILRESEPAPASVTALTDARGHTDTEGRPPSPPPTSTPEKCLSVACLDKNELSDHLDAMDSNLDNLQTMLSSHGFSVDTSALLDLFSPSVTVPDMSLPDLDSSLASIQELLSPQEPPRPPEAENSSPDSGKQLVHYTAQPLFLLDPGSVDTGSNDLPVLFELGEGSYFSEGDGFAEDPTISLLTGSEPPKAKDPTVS
Method in brief: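 HepG2 cells transiently transfected with multiple reporter transcription units under cis-regulatory promoter control, measuring endogenous transcription factor activity. After 24 h chemical exposure, reporter mRNA quantified by RT-PCR, fluorescent labelling, HpaI digestion and capillary electrophoresis; bidirectional fit versus DMSO.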

CC(C)=CCCC(C)=CC=O
outcome [1]: inactive | outcome [2]: inactive | AC50 [3]: 100 µM (active) | outcome [4]: inactive | AC50 [5]: 100 µM (active) | outcome [6]: inactive | outcome [7]: inactive | outcome [8]: inactive | outcome [9]: inactive | outcome [10]: inactive | outcome [11]: inactive | outcome [12]: inactive | outcome [13]: inactive | outcome [14]: inactive | AC50 [15]: 100 µM (active) | outcome [16]: inactive | AC50 [17]: 100 µM (active) | outcome [18]: inactive | outcome [19]: inactive

COC(=O)c1c(Cl)c(Cl)c(C(=O)OC)c(Cl)c1Cl
outcome [1]: inactive | outcome [2]: inactive | outcome [3]: inactive | outcome [4]: inactive | outcome [5]: inactive | outcome [6]: inactive | outcome [7]: inactive | outcome [8]: inactive | outcome [9]: inactive | outcome [10]: inactive | outcome [11]: inactive | outcome [12]: inactive | outcome [13]: inactive | outcome [14]: inactive | outcome [15]: inactive | outcome [16]: inactive | outcome [17]: inactive | outcome [18]: inactive | outcome [19]: inactive

O=c1n(CC2CO2)c(=O)n(CC2CO2)c(=O)n1CC1CO1 (centres undefined)
outcome [1]: inactive | outcome [2]: inactive | AC50 [3]: 100 µM (active) | outcome [4]: inactive | outcome [5]: inactive | AC50 [6]: 100 µM (active) | outcome [7]: inactive | AC50 [8]: 31.7 µM (active) | outcome [9]: inactive | outcome [10]: inactive | AC50 [11]: 32.7 µM (active) | outcome [12]: inactive | outcome [13]: inactive | outcome [14]: inactive | outcome [15]: inactive | outcome [16]: inactive | outcome [20]: inactive | AC50 [17]: 59 µM (active) | outcome [18]: inactive | AC50 [19]: 59.6 µM (active)

COc1ccc(/C=C/S(=O)(=O)NC(=O)c2ccc(C)cc2Cl)cc1
outcome [1]: inactive | outcome [2]: inactive | outcome [3]: inactive | outcome [4]: inactive | outcome [6]: inactive | outcome [7]: inactive | outcome [8]: inactive | outcome [9]: inactive | outcome [10]: inactive | outcome [11]: inactive | outcome [12]: inactive | outcome [13]: inactive | outcome [14]: inactive | outcome [15]: inactive | outcome [16]: inactive | outcome [20]: inactive | outcome [17]: inactive | outcome [19]: inactive

CCN(C(=O)c1cc(C)cc(OC[C@H](C)Nc2ccncc2)c1)C(C)C
outcome [1]: inactive | outcome [2]: inactive | outcome [3]: inactive | outcome [4]: inactive | outcome [6]: inactive | outcome [7]: inactive | outcome [8]: inactive | outcome [9]: inactive | outcome [10]: inactive | outcome [11]: inactive | outcome [12]: inactive | outcome [13]: inactive | outcome [14]: inactive | outcome [15]: inactive | outcome [16]: inactive | outcome [20]: inactive | outcome [17]: inactive | outcome [18]: inactive | outcome [19]: inactive

Cc1[nH]cnc1C[C@H]1CCc2c(C)c3ccccc3n2C1=O
outcome [1]: inactive | outcome [2]: inactive | AC50 [3]: 29.7 µM (active) | outcome [4]: inactive | outcome [6]: inactive | outcome [7]: inactive | outcome [8]: inactive | outcome [9]: inactive | outcome [10]: inactive | outcome [11]: inactive | AC50 [12]: 21.9 µM (active) | outcome [13]: inactive | outcome [14]: inactive | AC50 [15]: 20.7 µM (active) | outcome [16]: inactive | AC50 [20]: 46.5 µM (active) | AC50 [17]: 33.9 µM (active) | AC50 [18]: 15.8 µM (active) | AC50 [19]: 37.2 µM (active)
